# SKKanGAS inh: blocks kanamycin growth of S. pyogenes SKKanGAS strain. AID 1662. 300,000 compounds, 1.3% hits. BacTiter-Glo, 6 h. inhibition, % at 7.5 µM;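 active = mean replicate score, as percent of positive control median, at least 50; inconclusive = mean below 50 but one replicate at or above 50; inactive = mean and every replicate below 50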;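 also: strain carries kanamycin resistance gene driven by streptokinase promoter and grows in 40 µg/ml kanamycin; loss of luminescence reflects streptokinase promoter inhibition or plain growth inhibition; 0% = median of DMSO wells and 100% = positive control at its reference dose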
# V-ATPase pH: alters yeast V-ATPase proton transport; response, % at 10 µM; S. cerevisiae, pHLuorin cytosolic pH fluorescence; AID 504577; 350,000 compounds, 0.37% hits; in the data active = response mostly above about 7.3%, no sharp cut-off; inactive = mostly below about 5.4%; also: actives read high
# TIM10 inh: growth inhibitors of TIM10 yeast strain; S. cerevisiae TIM10 strain growth, BacTiter-Glo luminescence, 24 h; inhibition, % at 10 µM; 330,000 compounds, 1.4% hits;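 active = inhibition of 40% or more at the single tested concentration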;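 also: wild-type TIM10 isogenic control strain grown at permissive 25 °C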
# tim23-1 inh: growth inhibitors of tim23-1 mutant yeast | S. cerevisiae tim23-1 growth, BacTiter-Glo luminescence, 24 h | inhibition, % at 20 µM | 330,000 compounds, 1.3% hits;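 active = growth inhibition of the mutant yeast at or above 50%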;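 also: temperature-sensitive mutant grown at 25 °C; plate controls were DMSO-treated mutant yeast for no effect and medium wells lacking yeast for full effect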
# tim10-1 inh: inhibits growth of tim10-1 mutant yeast; S. cerevisiae tim10-1 ts strain growth, BacTiter-Glo, 24 h; inhibition, % at 20 µM; 330,000 compounds, 2.2% hits;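 active = inhibition of at least 40%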;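 also: mutant grown at 25 °C; 0% = DMSO wells with yeast and 100% = wells holding no yeast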
# PfHsp90 set2: inhibits growth of yeast expressing Plasmodium falciparum Hsp90; S. cerevisiae expressing PfHsp90, BacTiter-Glo ATP, 48 h; yeast lacking PDR1 and PDR3 efflux regulators; inhibition, % at 9.4 µM; 310,000 compounds, 0.32% hits; AID 504621;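 active = every replicate shows inhibition above about 80%, whatever the replicate mean, limit read from the data; inconclusive = mean inhibition reaches the set limit but some replicate falls short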;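 also: 0% = DMSO neutral controls and 100% = 20 µM radicicol positive controls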
# tim10-1 confirm: tim10-1 yeast growth inhibition, confirmed; S. cerevisiae tim10-1 ts strain growth, BacTiter-Glo, 24 h; 7,400 compounds, 56% hits; shares compounds with tim10-1 inh; inhibition, % at 20 µM;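 active = inhibition of yeast growth at or above a set limit in either of two repeat tests at 20 µM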;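 also: tim10-1 mutant grown at permissive 25 °C to find synthetic lethal compounds; 0% = DMSO yeast wells and 100% = medium wells without yeast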
# tim10 confirm: TIM10 yeast growth inhibition, confirmed; S. cerevisiae tim10 strain growth, BacTiter-Glo luminescence, 24 h; inhibition, % at 10 µM; 4,600 compounds, 63% hits; shares compounds with TIM10 inh;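 active = inhibition of yeast growth at or above a set limit in either of two replicates at 10 µM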;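 also: this counterscreen used the strain with wild-type TIM10; 0% = yeast with DMSO and 100% = medium wells lacking yeast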
# tim23-1 confirm: tim23-1 yeast growth inhibition, confirmed | AID 463218 | S. cerevisiae tim23-1 growth, BacTiter-Glo luminescence, 24 h | 4,400 compounds, 83% hits | inhibition, % at 20 µM | shares compounds with tim23-1 inh;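 active = inhibition above about 39% in either of two replicate wells at 20 µM, limit read from the data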;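 also: temperature-sensitive tim23-1 mutant grown at 25 °C; 0% = DMSO wells with yeast and 100% = medium wells without yeast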
# Numbers without * were called inactive; u = inconclusive; x = no result shown. In the library only some 4.6% were active in any assay of this set; here they are far more common.
SMILES,SKKanGAS inh,V-ATPase pH,TIM10 inh,tim23-1 inh,tim10-1 inh,PfHsp90 set2,tim10-1 confirm,tim10 confirm,tim23-1 confirm
O=C(Nc1cccc(Br)c1)c1ccc(CN2CCc3ccccc3C2)cc1,11,6,44*,63*,44*,0,31*,38*,74*
CCN1CCN(c2ccc(S(=O)(=O)N3CCOCC3)cc2NC(=O)C(C)Oc2ccc(Cl)cc2)CC1 (stereo not drawn),9,-2,14,4,12,10,x,x,x
CCn1cc(C(=O)O)c(=O)c2cc(F)c(N3CCN(C(=S)NC(=O)c4ccc(F)cc4)CC3)cc21,25,2,-31,7,-5,2,x,x,x
CC(=O)Nc1sc2c(c1C#N)CCC(C)C2 (stereo not drawn),-1,0,9,16,20,-32,x,x,x
O=[N+]([O-])/C=C/c1cn(Cc2ccc(Cl)cc2)c2ccccc12,-10,4,64*,73*,65*,u,58*,30*,75*
COc1cc(NC(=O)c2c(Cl)cnn2C)c(OC)cc1Cl,3,-1,1,10,21,-30,x,x,x
O=C(/C(=C/c1ccc(Cl)cc1)c1nc2ccccc2[nH]1)c1ccccc1,32,5,51*,51*,42*,98*,38*,35*,58*
Cc1onc(-c2ccccc2)c1-c1nc2cc(Cl)ccc2c(=O)o1,11,-1,19,68*,43*,7,18,x,53*
COc1cc2c3c(c1)C(C)=CC(C)(C)N3C(=O)C2=O,-4,4,12,57*,41*,1,28,x,57*
CC1CN(S(=O)(=O)c2cc(C(=O)N(C)Cc3cccs3)ccc2Cl)CC(C)O1 (stereo not drawn),x,-3,7,20,16,-8,x,x,x
Nc1ccc2oc(-c3cc(Br)ccc3Cl)nc2c1,-7,-4,41*,59*,54*,-3,41*,36*,55*
Cc1cccc(NC(=S)NCC(c2cccnc2)N(C)C)c1 (stereo not drawn),-5,0,-16,14,4,-3,x,x,x
CCN(CC)c1ccc2nc3ccc(N)cc3[n+](-c3ccccc3)c2c1,x,-6,36,59*,57*,59,43*,x,57*
O=C(/C=C/c1ccc(Cl)c(Cl)c1)n1cccn1,-5,1,50*,59*,61*,-15,41*,-13,44*
O=C(Nc1cccc(S(=O)(=O)NC2=NCCCCC2)c1)c1ccc(Cl)cc1,x,9,-10,7,9,9,x,x,x
CCS(=O)(=O)n1nc(-c2ccc(Cl)cc2)nc1SCc1ccccc1,29,x,9,62*,40*,x,2,x,57*
O=c1oc2cc(Oc3c([N+](=O)[O-])cc(C(F)(F)F)cc3[N+](=O)[O-])ccc2c2c1CCCC2,6,-1,69*,76*,72*,x,65*,74*,79*
CC1CCN(C(=O)c2ccc([N+](=O)[O-])o2)CC1,0,4,6,56*,41*,-8,40*,x,58*
CC(=O)OCCN1c2ccccc2Sc2cnccc21,x,-3,x,x,x,x,x,x,x
Cc1cc(C)c(C)c(S(=O)(=O)N2CCC(C(=O)NC3=NCCS3)CC2)c1C,x,1,-4,2,-2,x,x,x,x
CCn1cc(C(=O)NC(=S)Nc2ccccc2[N+](=O)[O-])cn1,7,-5,12,24,26,17,x,x,x
CCCCNC(=S)NC(=O)c1ccc([N+](=O)[O-])cc1,1,2,27,53*,52*,x,30,x,53*
O=C(O)C1CCN(S(=O)(=O)/C=C/c2ccccc2)CC1,1,5,6,20,-8,-10,x,x,x
O=C(Oc1ccc(Cl)c2cccnc12)N1CCCCC1,10,-1,17,23,18,-1,x,x,x

# Screening results: PubChem, several laboratories
